# Measured values as given in publication PMC4336329 (PLoS ONE, 2015).
# The campaign covered roughly 310,000 compounds. About 14,000 (4.5%) showed an effect of 50% or more. Effects have a minus sign here. For the sample, strong results were picked, then their nearest neighbours and some compounds at random.
# Target: human ether-à-go-go-related gene (hERG) potassium channel (human, UniProt Q12809)
# Assay: primary screen, population patch clamp on CHO cells stably expressing hERG; higher = less effect of the substance
# 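Further: peak tail current of the secondary pulse compared with the same well before compound.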
# Sequence of human ether-à-go-go-related gene (hERG) potassium channel (Q12809 whole entry, looked up): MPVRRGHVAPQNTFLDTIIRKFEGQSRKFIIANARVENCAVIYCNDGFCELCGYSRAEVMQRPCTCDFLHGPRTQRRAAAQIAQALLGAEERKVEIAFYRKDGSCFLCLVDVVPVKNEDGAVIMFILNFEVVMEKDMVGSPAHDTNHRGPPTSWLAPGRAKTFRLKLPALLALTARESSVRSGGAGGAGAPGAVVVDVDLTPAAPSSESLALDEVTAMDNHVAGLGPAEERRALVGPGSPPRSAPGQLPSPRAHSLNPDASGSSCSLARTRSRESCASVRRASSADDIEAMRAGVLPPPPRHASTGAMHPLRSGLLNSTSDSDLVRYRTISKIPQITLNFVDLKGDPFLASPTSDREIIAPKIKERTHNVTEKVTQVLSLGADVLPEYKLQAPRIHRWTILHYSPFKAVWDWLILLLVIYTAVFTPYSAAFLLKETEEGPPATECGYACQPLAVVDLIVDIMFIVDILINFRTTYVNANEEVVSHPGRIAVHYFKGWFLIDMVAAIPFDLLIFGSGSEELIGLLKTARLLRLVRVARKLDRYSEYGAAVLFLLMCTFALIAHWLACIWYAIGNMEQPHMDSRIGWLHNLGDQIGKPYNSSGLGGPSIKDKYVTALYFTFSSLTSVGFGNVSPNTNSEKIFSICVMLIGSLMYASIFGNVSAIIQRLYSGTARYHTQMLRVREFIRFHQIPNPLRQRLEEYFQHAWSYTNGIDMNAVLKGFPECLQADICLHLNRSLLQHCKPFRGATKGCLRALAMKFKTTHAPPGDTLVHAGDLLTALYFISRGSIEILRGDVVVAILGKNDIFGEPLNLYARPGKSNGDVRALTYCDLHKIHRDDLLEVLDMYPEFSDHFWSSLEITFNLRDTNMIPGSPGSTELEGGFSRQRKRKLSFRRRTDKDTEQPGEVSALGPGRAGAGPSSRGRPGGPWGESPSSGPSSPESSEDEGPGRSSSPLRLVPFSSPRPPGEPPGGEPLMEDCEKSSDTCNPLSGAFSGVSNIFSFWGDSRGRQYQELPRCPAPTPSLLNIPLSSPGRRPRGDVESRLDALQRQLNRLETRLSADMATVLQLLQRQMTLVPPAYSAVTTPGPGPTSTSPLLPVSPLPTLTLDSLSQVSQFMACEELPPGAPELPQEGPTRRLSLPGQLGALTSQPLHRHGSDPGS
row,Compound,"hERG current change (%, negative = inhibition) at 10uM [%]"
1,COc1ccc(C2CC(c3ccccc3)Nc3nc(NC(=O)c4cccs4)nn32)cc1 (stereo not shown),-52
2,CCOC(=O)C1CCN(C(=O)C(C)Sc2ccc(Cl)cc2)CC1 (stereo not shown),-27.9
3,OC(CN1CCCCC1)Cn1c2ccccc2c2cc(Br)ccc21 (stereo not shown),-33.1
4,O=C(NCCc1c[nH]c2ccccc12)C1CCN(S(=O)(=O)c2ccccc2)CC1,-17.1
5,CCc1ccc([C@@H]2C[C@H]3CN(Cc4ccccc4OC)C(=O)[C@]34CCCN24)cc1,-70.7
6,COc1ccc(/C=N/NC(=O)c2cc(-c3cccn3C)n[nH]2)cc1OC,-27.5
7,Cc1cccc(C(=O)N2CCCC(N3CCN(c4ccc(F)cc4)CC3)C2)n1 (stereo not shown),-48.4
8,COc1ccc(CC(=O)NCCS(=O)(=O)N2CCN(c3ccccc3)CC2)cc1,12.7
9,Cn1c(-c2sc3cc(C(F)(F)F)cnc3c2-c2ccccc2)n[nH]c1=S,20.1
10,O=C(COC(=O)c1ccco1)NCc1ccc(Cl)cc1,4.21
11,Cc1cccc(CC2CC(=O)N(c3ccc([N+](=O)[O-])cc3)C2=O)c1 (stereo not shown),-53.3
12,CCCCNC(=S)Nc1ccc(C(F)(F)F)cc1,-52.8
13,S=C(NCc1ccccn1)Nc1ccc(Cl)cc1Cl,6.07
14,CC(=O)c1ccc(OCC(C)C)c(CC(C(N)=O)C(N)=O)c1,19.2
15,Cc1cc(NC(=O)COC(=O)CSc2nc3cc(Cl)ccc3n2Cc2ccccc2)no1,-19.9
16,CCN(Cc1ccccc1)C(=O)c1ccccc1C,1.76
17,O=C(c1cccs1)N1CCN(c2nc3ccccc3s2)CC1,0.757
18,COC(=O)c1ccccc1NC(=O)N1CSC[C@H]1C(=O)OC,15.8
19,CCCCc1ccc(NC(=S)NCCN2CCOCC2)cc1,-39
20,COc1cc(C(C)=O)ccc1OCC(O)CN1CCN(c2ccc(F)cc2)CC1 (stereo not shown),-39
21,COc1ccc(-n2nc(C(=O)NCC(=O)NCc3ccc(F)cc3)c3ccccc3c2=O)cc1,-12.1
22,Cc1noc(C)c1COC(=O)/C=C/c1ccc(Cl)cc1,0.131
23,Cc1cc(C)cc(N2CC(C)Cn3c2nc2c3c(=O)[nH]c(=O)n2C)c1 (stereo not shown),-2.03
24,CCCS(=O)(=O)N1CCC(C(=O)NCCc2ccccc2)CC1,1.42
25,CCOC(=O)c1ccc2nc(NC(NC(C)=O)(C(=O)OC)C(F)(F)F)sc2c1 (stereo not shown),13.6
26,COc1ccc(CN2CCN(S(=O)(=O)c3ccccc3)CC2)c(OC)c1.O=C(O)C(=O)O,-63.5
27,COc1ccc(OC)c(S(=O)(=O)NC(C)c2ccc(-n3ccnc3)cc2)c1 (stereo not shown),-25.1
28,CCCC(c1nnnn1CC(=O)OCC)N(Cc1cc2c(C)cc(C)cc2[nH]c1=O)C1CCCC1 (stereo not shown),22.1
